Hits are enriched below; roughly 2.2% of the tested compounds scored in any of these assays.
KLF5 inh – inhibitors of KLF5 expression; DLD-1 KLF5 promoter-luciferase reporter, luminescence; inhibition, % at 5 µM; 290,000 compounds, 0.23% hits; AID 1700;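 active = inhibition above a per-plate limit of that plate's mean compound inhibition plus 3 SD, cut at about 60% in these data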;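 also: 0% = DMSO wells and 100% = LY294002 at 200 µM; higher means less KLF5 promoter-driven luciferase light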
aSyn UTR inh – MLPCN primary screen, SNCA 5' untranslated region; alpha-synuclein 5'UTR reporter, inhibitor activity; inhibition, % (tested at 7.5 µM); 300,000 compounds, 0.82% hits; AID 1813; in the data active = inhibition above about 60%;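 also: H4 neuroglioblastoma cells stably carrying SNCA 5'UTR luciferase fusion; 0% = DMSO wells and 100% = positive control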
IEC-6 tox – counter-screen for KLF5 inhibitors: cytotoxicity in IEC-6 cells; IEC-6 cytotoxicity, luminescence viability; inhibition, % at 5 µM; 290,000 compounds, 0.78% hits; AID 1825; in the data active = inhibition above about 22%;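 also: 0% = plate median of test compound wells and 100% = cytotoxic reference compound wells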
APP 5UTR inh – APP translation inhibition; SH-SY5Y APP 5'UTR-luciferase reporter, luminescence; inhibition, % at 2 µM; 190,000 compounds, 0.82% hits;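 active = inhibition above a set limit, derived from the sample mean plus 3 SD, cut at about 45% in these data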
BaF3 parental – counter-screen for JAK2V617F inhibitors: parental Ba/F3 viability inhibitors; CellTiter-Glo ATP luminescence; inhibition, % at 5.6 µM; 220,000 compounds, 1.1% hits; AID 1486;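 active = inhibition above a per-campaign cutoff, the mean inhibition of all tested compounds plus 3 SD, cut at about 27% in these data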;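 also: 0% = DMSO wells and 100% = JAK Inhibitor I control wells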
Ba/F3 V617F tox – reduce viability of Ba/F3 cells dependent on JAK2V617F. AID 1446. inhibition, % at 5.6 µM. 220,000 compounds, 1.1% hits. Ba/F3 EpoR-JAK2V617F viability, ATP luminescence;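 active = inhibition above the campaign mean plus 3 SD over all tested compounds, cut at about 24% in these data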;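 also: cytokine-independent growth of Ba/F3 cells driven by EpoR plus mutant JAK2; 0% = DMSO-treated cells and 100% = JAK inhibitor I control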
Active calls of the source: *; · = not tested or not shown.

SMILES	KLF5 inh	aSyn UTR inh	IEC-6 tox	APP 5UTR inh	BaF3 parental	Ba/F3 V617F tox
COC(=O)c1cccc(NC(=O)/C=C/c2ccc3c(c2)OCO3)c1	5.5	102.3*	-9.7	-11.8	15.6	17.2
O=C(N/N=C/c1ccccc1)c1ccco1	-108.8	-107.4	3.1	·	0.9	-0.8
CCCCCC(=O)N/N=C(\C)c1ccccn1	-19.8	66.6*	0.3	-2.0	6.8	-1.4
CCN(CC)c1ccc(/C=C2\SC(=O)N(C(C)C)C2=O)o1	-13.3	-103.0	4.0	·	43.7*	51.1*
Cc1cccn2c(=O)c3cc(C#N)c(=N)n(CCN4CCOCC4)c3nc12	-28.1	-34.2	-1.3	46.8*	3.0	-0.5
CCN(CC)c1ccc(NC(=O)CCCCCN2C(=O)c3ccccc3C2=O)cc1	0.9	-3.5	0.5	5.1	7.1	3.4
COc1ccc(/C=C/c2ccc3c(Br)ccc(O)c3n2)cc1	-94.6	-150.5	6.4	·	·	·
CN(C)C(=O)c1nc2ccc(Cl)cn2c1CN1CCCC(OCc2ccccc2)C1 (stereo unspecified)	-26.4	-3.6	-5.3	12.4	7.5	-0.5
CCCC(C(=O)NC1CCCC1)N(C(=O)c1snc(C(N)=O)c1N)c1ccc(F)cc1 (stereo unspecified)	-18.9	5.1	-1.2	·	·	·
c1ccc(C[n+]2ccc3ccccc3c2)cc1	·	9.0	·	·	·	·
Cc1cc(Cl)ccc1NC(=S)NCCN1CCOCC1	2.9	12.8	0.9	1.6	1.8	2.4
COc1cc(OC)c2cc[nH]c2c1	-0.3	14.9	1.4	-11.4	-0.3	-4.3
C=CCN1C(=Nc2cccnc2)SCC1(O)c1ccc(C)cc1 (stereo unspecified)	-60.2	-47.6	-0.5	4.1	33.4*	10.5
CCN1CCN(/C=N/c2nc3c(s2)CCCC3)CC1	-26.4	65.6*	1.2	-76.3	2.1	-2.6
OCCC1CN(Cc2cc(F)ccc2-n2cccn2)CCN1C1CCCC1 (stereo unspecified)	7.5	0.0	4.8	·	0.6	2.4
CCc1ccc(/C=N/NC(=O)c2cc(-c3ccncc3)nc3ccccc23)s1	2.0	83.2*	9.1	91.2*	6.5	-4.1
C=CCNc1nc(N)c([N+](=O)[O-])c(N2CCCCCC2)n1	-11.7	69.3*	-4.3	·	·	·
S=C(Nc1ccccc1)N1N=C(c2cccs2)CC1c1cccs1 (stereo unspecified)	-18.8	-6.0	2.1	-12.9	11.9	2.6
O=c1c(-c2ccc(Cl)cc2)cnc2n1CCS2	-56.2	-83.5	6.4	-39.2	6.2	-2.9
CCOC(=O)Cc1ccc(NC(=O)c2ccc(C(C)(C)C)cc2)cc1	58.7	103.8*	10.7	70.7*	-0.1	-0.8
O=C1CN(C(=O)c2ccccc2)c2ccccc2N1	-18.2	18.8	10.6	-11.3	1.7	1.3
COc1ccc(/C=N/Nc2nnc(C)n2N)cc1OC(C)=O	-25.9	-8.3	-6.8	·	·	·
Fc1ccc(NC(=S)N2CCOCC2)c(F)c1	-10.8	12.4	-1.3	·	·	·
COc1ccccc1N1CCN(C(=O)c2ccc(S(=O)(=O)N3CCCCCC3)cc2)CC1	12.1	10.4	-1.0	-26.5	93.7*	2.4
CN1CCN(Cc2nc3ccccc3c(=O)n2Cc2nc(-c3ccc4ccccc4c3)cs2)CC1	-19.1	23.0	20.2	1.8	9.8	101.8*
SMILES	KLF5 inh	aSyn UTR inh	IEC-6 tox	APP 5UTR inh	BaF3 parental	Ba/F3 V617F tox
CCN1CCN(Cc2ccc(NC(=O)c3cc(NC(=O)c4cc(C)on4)cc(OC)c3)cc2C(F)(F)F)CC1	-11.8	20.3	-1.5	·	·	·
O=C(CSc1nnc(-c2ccco2)c(-c2ccco2)n1)Nc1ccccc1	-5.9	18.7	-14.0	50.1*	-1.1	-3.4
COc1ccc(N=C2C(=Nc3ccc(OC)cc3)N(c3ccc(OC)cc3)C(=S)N2C(=O)c2ccc(OC)cc2)cc1	-18.1	-8.8	-4.8	0.2	2.9	-4.2
C=CC(C)(C)c1c(O)c(CC=C(C)C)c(O)c2c(=O)c3ccc(O)c(O)c3oc12	·	73.3*	·	·	·	·
CCc1ccccc1NC(=S)N=Nc1c(O)n(C)c2ccc(S(=O)(=O)N3CCOCC3)cc12	-2.6	80.5*	-3.0	38.2	1.9	0.8
c1ccc(C2[C@H]3CN(CC4CCCCC4)[C@H](c4ccccc4)C34CC2(c2cccnc2)C4)cc1 (stereo partly specified)	·	6.6	·	·	·	·
CC(C)Cn1c(=O)c2ccccc2n2c(CCC(=O)NCC3CCCO3)nnc12 (stereo unspecified)	9.4	16.5	-1.5	·	·	·
Cc1cc(S(=O)(=O)N2CCN=C2c2ccccc2)ccc1F	-35.1	34.8	0.8	-6.6	3.1	1.4
O=S1(=O)Nc2c(ccc3cccnc23)-c2ccccc21	55.2	5.6	67.2*	59.9*	13.3	3.2
COc1ccccc1Oc1ccc(NC(=O)Cc2ccccc2)cc1	·	-36.9	·	·	·	·
O=C(c1cc(F)ccc1F)C1CCCN(C(=O)CCN2CCCCO2)C1 (stereo unspecified)	-31.6	24.7	-2.7	-5.7	8.2	-2.3
Cc1cc[n+](C(C)C(=O)c2ccc(-c3ccccc3)cc2)cc1 (stereo unspecified)	-21.3	22.6	-5.3	-0.2	66.5*	81.0*
O=C(CSc1n[nH]c(Cc2ccccc2)n1)Nc1ccccc1Br	10.1	5.1	4.7	·	·	·
CCOC(=O)C1(CCOC)CCN(C(=O)c2ccccc2-c2cccc(C)c2)CC1	-27.1	23.6	3.6	-5.0	81.5*	3.5
CCOC(=O)Cc1[nH]nc2c1C(c1ccsc1)C(C#N)=C(N)O2 (stereo unspecified)	-4.8	-15.4	2.1	5.6	-3.1	-0.1
Cc1nc(NC2=NCN(C3CCCCC3C)CN2)nc2ccccc12 (stereo unspecified)	15.8	·	5.6	-8.2	1.0	2.2
COCCn1c(C)nnc1SCC(=O)NNC(=O)c1ccc(Cl)cc1	-23.0	11.6	2.8	·	·	·
N/C(=N\NC(=O)c1sccc1OCc1ccc(Cl)cc1Cl)c1ccccn1	-14.0	51.7	5.4	61.5*	2.3	-1.2
Cc1nc2c(-c3ccc(Cl)cc3)c(C)[nH]n2c(=O)c1Cc1ccccc1	34.5	77.8*	14.5	42.1	41.4*	31.5*
CN(C)c1ccc(S(=O)(=O)N2CCCCC2)cc1NC(=O)CN1C(=O)NC2(CCCC2)C1=O	·	2.5	·	·	·	·
CC(=O)c1ccc(NC(=O)c2noc3c2CCC3)cc1	55.6	71.5*	3.2	-138.3	5.9	1.9
O=C(Nc1nccs1)C12CC3CC(C1)CC(C(=O)Nc1nccs1)(C3)C2	23.4	-49.4	-12.3	-29.4	23.7	49.9*
c1ccc(N2CCN(c3nc4cc5c(cc4s3)OCCO5)CC2)cc1	-99.9	-156.8	-5.2	-49.1	-1.0	-4.1
CCN(c1ccccc1)S(=O)(=O)c1ccc(OC)c(NC(=O)CN(C)C)c1	-13.7	-8.4	-1.9	0.1	32.8*	11.9

Compound activity (PubChem)
